Data as given in the supplement of paper PMC12067093, “Discovery and optimisation of a covalent ligand for TRIM25 and its application to targeted protein ubiquitination” (Chemical Science, 2025).
The full data set covers some 21,000 targets. This sample favours those with the largest changes.

Compound: CC1Cc2ccccc2N1C(=O)C1CCCN(C1)C(=O)CCl (mixture of isomers) [TRIM25 ligand 11 (diastereomer mixture)]
Experiment: probe-labelled cysteine peptide fold change vs DMSO (competition) (log2 fold change); higher = less target engagement (more negative = stronger competition)
Conditions: THP-1, incubation time: 4 h
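Note: competitive chemoproteomic profiling in live THP-1 cells with an iodoacetamide desthiobiotin (IA-DTB) probe, comparing probe-labelled peptide intensities in compound-treated cells against DMSO-treated controls.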

ZMYND8_Q9ULU4_106_EGQVLCCELCPR (UniProt Q9ULU4)
probe-labelled cysteine peptide fold change (10 µM): 0.247 | probe-labelled cysteine peptide fold change (50 µM): 0.0715

ZW10_O43264_650_LGIVWQDVLPVNIYCK (UniProt O43264)
probe-labelled cysteine peptide fold change (10 µM): 0.0783 | probe-labelled cysteine peptide fold change (50 µM): 0.0695

ZNF417_Q8TAU3_56_DVMLENLALISSLGCWCGSK<|>ZNF587_Q96SQ5_56_DVMLENLALISSLGCWCGSK (UniProt Q96SQ5+Q8TAU3)
probe-labelled cysteine peptide fold change (10 µM): 0.112 | probe-labelled cysteine peptide fold change (50 µM): 0.104

ZNFX1_Q9P2E3_1416_CGHVEGLLYGGLLVK (UniProt Q9P2E3)
Sequence of UniProt Q9P2E3 (Q9P2E3 whole entry, looked up): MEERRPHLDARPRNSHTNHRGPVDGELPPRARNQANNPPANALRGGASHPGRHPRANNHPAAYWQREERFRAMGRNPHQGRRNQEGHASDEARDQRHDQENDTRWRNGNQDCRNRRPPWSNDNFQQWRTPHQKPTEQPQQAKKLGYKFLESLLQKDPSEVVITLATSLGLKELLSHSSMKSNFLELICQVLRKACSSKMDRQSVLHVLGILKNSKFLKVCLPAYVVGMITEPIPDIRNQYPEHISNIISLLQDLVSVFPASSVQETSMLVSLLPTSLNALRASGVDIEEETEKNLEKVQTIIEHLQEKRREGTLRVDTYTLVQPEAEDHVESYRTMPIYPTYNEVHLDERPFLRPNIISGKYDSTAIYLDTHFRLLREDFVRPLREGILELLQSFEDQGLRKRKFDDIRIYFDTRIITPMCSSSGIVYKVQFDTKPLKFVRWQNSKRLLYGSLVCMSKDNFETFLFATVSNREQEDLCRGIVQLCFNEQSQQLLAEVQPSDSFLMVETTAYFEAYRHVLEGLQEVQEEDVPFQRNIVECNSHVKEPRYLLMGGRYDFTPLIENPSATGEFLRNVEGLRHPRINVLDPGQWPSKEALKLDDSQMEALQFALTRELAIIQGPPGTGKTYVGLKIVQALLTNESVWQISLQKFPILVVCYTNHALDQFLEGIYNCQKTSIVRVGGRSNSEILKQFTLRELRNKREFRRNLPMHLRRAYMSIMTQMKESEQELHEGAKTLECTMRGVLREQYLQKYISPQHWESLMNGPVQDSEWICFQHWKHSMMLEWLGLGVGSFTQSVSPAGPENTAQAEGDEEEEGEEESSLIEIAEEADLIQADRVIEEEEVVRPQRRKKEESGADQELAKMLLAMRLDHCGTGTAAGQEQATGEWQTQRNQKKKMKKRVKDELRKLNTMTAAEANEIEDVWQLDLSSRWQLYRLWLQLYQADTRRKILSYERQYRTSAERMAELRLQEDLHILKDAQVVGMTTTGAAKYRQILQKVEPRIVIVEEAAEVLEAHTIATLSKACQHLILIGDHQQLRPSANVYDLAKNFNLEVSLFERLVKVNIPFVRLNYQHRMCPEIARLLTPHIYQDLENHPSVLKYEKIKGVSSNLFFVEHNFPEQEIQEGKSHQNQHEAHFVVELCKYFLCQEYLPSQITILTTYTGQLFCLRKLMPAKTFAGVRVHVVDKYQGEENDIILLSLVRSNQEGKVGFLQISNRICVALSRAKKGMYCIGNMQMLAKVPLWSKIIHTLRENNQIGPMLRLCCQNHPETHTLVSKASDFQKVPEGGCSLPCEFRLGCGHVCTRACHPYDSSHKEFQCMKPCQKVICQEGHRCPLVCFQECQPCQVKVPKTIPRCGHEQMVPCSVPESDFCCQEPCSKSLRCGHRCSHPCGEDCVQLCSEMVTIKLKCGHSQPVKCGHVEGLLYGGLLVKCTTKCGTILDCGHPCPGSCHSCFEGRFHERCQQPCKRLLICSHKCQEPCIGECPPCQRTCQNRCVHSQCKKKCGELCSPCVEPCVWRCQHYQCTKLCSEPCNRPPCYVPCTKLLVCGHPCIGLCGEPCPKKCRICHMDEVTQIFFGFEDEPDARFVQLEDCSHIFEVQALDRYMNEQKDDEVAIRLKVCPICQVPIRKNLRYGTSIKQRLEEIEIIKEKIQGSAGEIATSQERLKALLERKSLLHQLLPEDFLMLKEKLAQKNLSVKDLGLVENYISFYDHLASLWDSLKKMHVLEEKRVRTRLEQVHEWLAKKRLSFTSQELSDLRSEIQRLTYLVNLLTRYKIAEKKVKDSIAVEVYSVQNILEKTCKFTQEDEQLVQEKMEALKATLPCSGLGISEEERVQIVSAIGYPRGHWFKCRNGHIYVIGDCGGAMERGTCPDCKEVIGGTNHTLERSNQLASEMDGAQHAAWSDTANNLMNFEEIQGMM
probe-labelled cysteine peptide fold change (10 µM): -0.0464 | probe-labelled cysteine peptide fold change (50 µM): -0.153

ZNF207_O43670_54_KLYTGPGLAIHCMQVHK (UniProt O43670)
Sequence of UniProt O43670 (O43670 whole entry, looked up): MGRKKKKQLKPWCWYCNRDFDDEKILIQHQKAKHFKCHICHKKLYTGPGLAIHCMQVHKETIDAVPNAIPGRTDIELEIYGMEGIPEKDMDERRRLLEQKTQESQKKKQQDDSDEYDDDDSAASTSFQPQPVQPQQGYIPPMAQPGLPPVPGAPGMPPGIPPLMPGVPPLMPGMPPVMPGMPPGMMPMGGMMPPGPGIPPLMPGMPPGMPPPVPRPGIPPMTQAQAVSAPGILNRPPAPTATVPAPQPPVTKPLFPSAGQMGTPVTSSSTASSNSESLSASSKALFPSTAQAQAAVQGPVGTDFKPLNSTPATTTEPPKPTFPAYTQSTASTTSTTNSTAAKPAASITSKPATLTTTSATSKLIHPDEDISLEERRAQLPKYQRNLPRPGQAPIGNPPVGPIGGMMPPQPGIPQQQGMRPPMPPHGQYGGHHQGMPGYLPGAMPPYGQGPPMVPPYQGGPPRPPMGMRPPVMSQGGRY
probe-labelled cysteine peptide fold change (10 µM): -0.6 | probe-labelled cysteine peptide fold change (50 µM): -0.388

ZFAND1_Q8TCF1_64_LKTDQHTSYPCSFK (UniProt Q8TCF1)
Sequence of UniProt Q8TCF1 (Q8TCF1 whole entry, looked up): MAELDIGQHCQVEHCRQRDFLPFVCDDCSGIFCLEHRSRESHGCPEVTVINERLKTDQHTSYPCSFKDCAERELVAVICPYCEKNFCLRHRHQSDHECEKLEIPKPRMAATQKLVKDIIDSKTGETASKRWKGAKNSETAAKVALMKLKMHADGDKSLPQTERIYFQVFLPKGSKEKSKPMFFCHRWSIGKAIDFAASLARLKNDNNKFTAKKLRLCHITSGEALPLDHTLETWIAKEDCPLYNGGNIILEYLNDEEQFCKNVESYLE
probe-labelled cysteine peptide fold change (10 µM): -0.0624 | probe-labelled cysteine peptide fold change (50 µM): -0.388

XRN1_Q8IZH2_16_YPCLSEVVK (UniProt Q8IZH2)
probe-labelled cysteine peptide fold change (10 µM): 0.0639 | probe-labelled cysteine peptide fold change (50 µM): 0.0149

ZNF280D_Q6N043_323_CFSCLK (UniProt Q6N043)
probe-labelled cysteine peptide fold change (10 µM): 0.0838 | probe-labelled cysteine peptide fold change (50 µM): 0.233

ZW10_O43264_588_LGTECFLAQMR (UniProt O43264)
probe-labelled cysteine peptide fold change (10 µM): 0.647 | probe-labelled cysteine peptide fold change (50 µM): 0.508

ZW10_O43264_568_LAPILCDGTATFVDLVPGFR (UniProt O43264)
probe-labelled cysteine peptide fold change (10 µM): 0.117 | probe-labelled cysteine peptide fold change (50 µM): 0.00333

ZBTB7A_O95365_34_TQGLLCDVVILVEGR (UniProt O95365)
Sequence of UniProt O95365 (O95365 whole entry, looked up): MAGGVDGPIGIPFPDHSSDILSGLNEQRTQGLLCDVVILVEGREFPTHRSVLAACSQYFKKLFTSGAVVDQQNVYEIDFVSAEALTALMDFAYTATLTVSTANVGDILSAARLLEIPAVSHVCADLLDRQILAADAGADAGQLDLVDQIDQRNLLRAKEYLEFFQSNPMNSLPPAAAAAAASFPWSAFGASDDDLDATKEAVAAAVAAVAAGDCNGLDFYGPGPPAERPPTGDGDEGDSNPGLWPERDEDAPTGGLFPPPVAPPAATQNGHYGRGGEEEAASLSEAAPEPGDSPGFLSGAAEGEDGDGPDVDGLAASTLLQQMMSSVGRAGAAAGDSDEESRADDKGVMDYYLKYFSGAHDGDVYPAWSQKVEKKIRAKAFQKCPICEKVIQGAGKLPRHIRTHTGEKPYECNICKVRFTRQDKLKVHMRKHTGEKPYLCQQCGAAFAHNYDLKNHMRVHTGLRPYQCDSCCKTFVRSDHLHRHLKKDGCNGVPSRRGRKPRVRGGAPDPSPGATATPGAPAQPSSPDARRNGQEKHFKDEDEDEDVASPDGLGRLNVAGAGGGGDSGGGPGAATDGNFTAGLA
probe-labelled cysteine peptide fold change (10 µM): 0.149 | probe-labelled cysteine peptide fold change (50 µM): -0.0545

ZNF691_Q5VV52_230_THLEPAPYICCECGK (UniProt Q5VV52)
Sequence of UniProt Q5VV52 (Q5VV52 whole entry, looked up): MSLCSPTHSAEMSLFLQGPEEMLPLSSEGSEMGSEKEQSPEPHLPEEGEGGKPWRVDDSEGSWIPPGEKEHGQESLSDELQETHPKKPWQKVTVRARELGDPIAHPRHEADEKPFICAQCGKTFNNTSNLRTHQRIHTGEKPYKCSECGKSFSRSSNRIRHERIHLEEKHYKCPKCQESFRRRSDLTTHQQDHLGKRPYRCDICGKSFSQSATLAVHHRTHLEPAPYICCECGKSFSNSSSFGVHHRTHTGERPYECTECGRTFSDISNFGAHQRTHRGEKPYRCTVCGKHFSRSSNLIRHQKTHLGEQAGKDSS
probe-labelled cysteine peptide fold change (10 µM): -0.272 | probe-labelled cysteine peptide fold change (50 µM): -0.8

ZCCHC3_Q9NUD5_238_REQEDCWENFVVLGR (UniProt Q9NUD5)
Sequence of UniProt Q9NUD5 (Q9NUD5 whole entry, looked up): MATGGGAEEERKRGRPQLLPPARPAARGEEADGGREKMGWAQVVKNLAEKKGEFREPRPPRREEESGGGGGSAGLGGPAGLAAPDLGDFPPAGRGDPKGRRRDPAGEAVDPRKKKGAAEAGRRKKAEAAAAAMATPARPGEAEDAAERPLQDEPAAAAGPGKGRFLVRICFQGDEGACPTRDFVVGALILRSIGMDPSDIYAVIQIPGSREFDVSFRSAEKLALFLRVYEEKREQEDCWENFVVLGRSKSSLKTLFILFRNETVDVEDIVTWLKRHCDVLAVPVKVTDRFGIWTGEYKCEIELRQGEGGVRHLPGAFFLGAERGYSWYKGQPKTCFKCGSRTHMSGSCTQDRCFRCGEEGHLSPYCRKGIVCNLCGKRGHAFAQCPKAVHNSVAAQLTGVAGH
probe-labelled cysteine peptide fold change (10 µM): 0.192 | probe-labelled cysteine peptide fold change (50 µM): 0.112

YES1_P07947_42_YRPENTPEPVSTSVSHYGAEPTTVSPCPSSSAK (UniProt P07947)
Sequence of UniProt P07947 (P07947 whole entry, looked up): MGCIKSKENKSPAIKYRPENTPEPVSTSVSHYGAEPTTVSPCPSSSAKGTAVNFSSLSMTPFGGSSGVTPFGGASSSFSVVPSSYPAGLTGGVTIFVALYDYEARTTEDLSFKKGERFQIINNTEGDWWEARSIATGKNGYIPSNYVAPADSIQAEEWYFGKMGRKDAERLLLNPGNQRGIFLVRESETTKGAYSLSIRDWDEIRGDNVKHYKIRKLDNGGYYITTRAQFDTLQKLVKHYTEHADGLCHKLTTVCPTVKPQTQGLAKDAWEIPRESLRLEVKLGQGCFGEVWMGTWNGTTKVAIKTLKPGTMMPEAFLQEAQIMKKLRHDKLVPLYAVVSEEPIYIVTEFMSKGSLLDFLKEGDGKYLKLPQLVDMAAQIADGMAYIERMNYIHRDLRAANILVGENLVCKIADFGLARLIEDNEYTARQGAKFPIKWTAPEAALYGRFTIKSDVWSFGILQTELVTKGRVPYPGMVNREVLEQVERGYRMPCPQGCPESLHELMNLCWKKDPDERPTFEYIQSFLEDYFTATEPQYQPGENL
probe-labelled cysteine peptide fold change (10 µM): -0.0245 | probe-labelled cysteine peptide fold change (50 µM): -0.239
